Data as given in PubChem BioAssay (Tox21).
“And” between values parts separate entries of the source, which are not always exact repeats. Equal entries are not always repeated. Inconclusive results are not listed. The source made the active and inactive calls. Calls come from the whole dose curve; as a rule, active = well fitted curve in the direction sought with a large enough effect in the repeat runs; inconclusive = weak or mixed curves; inactive = no such curve, though single readings can be large; an effect the other way counts as inactive or inconclusive.

Columns and labels:
[1] = A CellTox Green Cytotoxicity Assay to monitor cytotoxicity in HEK293 cells - 8 hour (AID 1224884); note: nearly all actives have a fitted effect of over 35% in size; note: potency is the fitted concentration of half-maximal effect
In short: (§1)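 Homogeneous no-lysis format: HEK293 cell suspension mixed with CellTox Green reagent, seeded, incubated 5 h at 37 C/5% CO2, then dosed by pintool with compound in DMSO.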

[2] = qHTS RealTime-Glo MT Cell Viability Assay in HepG2 cells - 16 hour (AID 1224885); note: nearly all actives have a fitted effect of over 50% in size; note: potency is the fitted concentration of half-maximal effect
In short: (§2)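 Cells + NanoLuc/prosubstrate dispensed (600 cells/well) → 5 h at 37 C/5% CO2 → compounds in DMSO transferred → 40 h incubation at 37 C, luminescence read at 0, 8, 16, 24, 32, 40 h.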

[3] = qHTS RealTime-Glo MT Cell Viability Assay in HEK293 cells - 24 hour (AID 1224886); note: nearly all actives have a fitted effect of over 50% in size; note: potency is the fitted concentration of half-maximal effect; for activity change, negative = cytotoxicity: top concentration of the series differs between compounds
In short: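 Tox21 10K qHTS, HEK293, 600 cells/well, RealTime-Glo reagent co-dispensed with cells; 5 h preincubation, compound by pintool, 37 C, luminescence at 0–40 h.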

[4] = qHTS RealTime-Glo MT Cell Viability Assay in HepG2 cells - 0 hour (AID 1224889); note: nearly all actives have a fitted effect of over 50% in size
In short: as §2

[5] = A CellTox Green Cytotoxicity Assay to monitor cytotoxicity in HepG2 cells - 8 hour (AID 1224890); note: nearly all actives have a fitted effect of over 45% in size; note: potency is the fitted concentration of half-maximal effect
In short: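 Fluorescent DNA-binding dye, 600 HepG2 cells/well, 5 h preincubation then compound in DMSO; same plates read at 0–40 h, 37 C.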

[6] = qHTS assay to identify small molecule antagonists of the estrogen receptor alpha (ER-alpha) signaling pathway using the BG1 cell line in the presence of 0.1 nM 17-beta-estradiol - cell viability counter screen (AID 1259241); note: nearly all actives have a fitted effect of over 40% in size; note: potency is the fitted concentration of half-maximal effect
In short: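 Measures cytotoxicity alongside the ER-alpha antagonist readout: VM7Luc4E2 cells, charcoal-stripped serum, 0.1 nM 17beta-estradiol final, 22 hr compound incubation at 37C, CellTiter-Fluor fluorescence.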

[7] = qHTS assay to identify small molecule antagonists of the androgen receptor (AR) signaling pathway using the MDA cell line in the presence of 0.5 nM R1881 - cell viability counter screen (AID 1259242); note: nearly all actives have a fitted effect of over 45% in size; note: potency is the fitted concentration of half-maximal effect
In short: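 Human breast carcinoma MDA-kb2 cells, cultured without CO2, receive compounds alongside 0.5 nM (final) R1881 agonist. After 16 hr at 37C, viability is taken as live-cell protease signal.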

[8] = A CellTox Green Cytotoxicity Assay to monitor cytotoxicity in HEK293 cells - 16 hour (AID 1224888); note: nearly all actives have a fitted effect of over 35% in size; note: potency is the fitted concentration of half-maximal effect
In short: as §1

[9] = target: Androgen receptor (Homo sapiens) (UniProt P10275); assay: qHTS assay to identify small molecule antagonists of the androgen receptor (AR) signaling pathway using the MDA cell line in the presence of 0.5 nM R1881 (AID 1259243); note: nearly all actives have a fitted effect of over 50% in size; note: potency is the fitted concentration of half-maximal effect
In short: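 Cells: MDA-kb2 (MMTV-luc). Stimulus: 0.5 nM R1881. Time: 16 hr, 37C, no CO2. Detection: ONE-Glo luminescence after 30 min at RT.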

[10] = qHTS RealTime-Glo MT Cell Viability Assay in HEK293 cells - 8 hour (AID 1224887)
In short: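 Measured as luminescence from the same continuously cultured HEK293 wells at successive time points (0, 8, 16, 24, 32, 40 h) after compound addition. Reagent present from seeding; dosing at 5 h; incubation 37 C.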
% is set by controls: 0 for no effect and ±100 for the full control effect.

Androgen receptor (Homo sapiens), sequence (P10275 whole entry, looked up): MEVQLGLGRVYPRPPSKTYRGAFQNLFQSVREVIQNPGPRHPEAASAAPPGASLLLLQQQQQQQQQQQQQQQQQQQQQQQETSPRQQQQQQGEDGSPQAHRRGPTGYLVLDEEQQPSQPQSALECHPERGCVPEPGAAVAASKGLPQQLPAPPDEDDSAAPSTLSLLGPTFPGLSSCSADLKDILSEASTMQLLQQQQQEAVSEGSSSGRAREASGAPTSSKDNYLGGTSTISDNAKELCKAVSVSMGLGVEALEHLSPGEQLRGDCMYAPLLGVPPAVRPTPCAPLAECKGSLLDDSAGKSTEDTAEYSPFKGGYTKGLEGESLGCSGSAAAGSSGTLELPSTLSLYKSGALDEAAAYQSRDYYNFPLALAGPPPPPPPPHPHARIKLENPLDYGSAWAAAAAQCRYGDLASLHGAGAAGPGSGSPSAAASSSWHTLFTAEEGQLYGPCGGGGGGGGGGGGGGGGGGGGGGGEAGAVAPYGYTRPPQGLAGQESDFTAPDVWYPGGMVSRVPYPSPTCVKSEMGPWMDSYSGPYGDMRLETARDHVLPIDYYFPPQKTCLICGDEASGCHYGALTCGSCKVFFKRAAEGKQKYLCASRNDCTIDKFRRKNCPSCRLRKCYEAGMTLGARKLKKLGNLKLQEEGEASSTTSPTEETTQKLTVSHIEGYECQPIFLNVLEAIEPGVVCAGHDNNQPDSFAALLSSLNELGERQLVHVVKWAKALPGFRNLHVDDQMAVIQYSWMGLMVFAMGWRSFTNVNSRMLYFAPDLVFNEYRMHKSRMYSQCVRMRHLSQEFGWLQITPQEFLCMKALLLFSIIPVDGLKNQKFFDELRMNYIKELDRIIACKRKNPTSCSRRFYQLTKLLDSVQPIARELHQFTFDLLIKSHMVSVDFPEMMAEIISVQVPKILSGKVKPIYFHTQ

CCCCC(CC)COC(=O)c1ccc(O)cc1 (centres undefined)
active: Potency [1] 43.5 µM | Potency [3] 54.7 µM | Potency [5] 38.9 µM
inactive: Potency [2] | Potency [4] | Potency [6] | Potency [7]

CC1=CCC(=O)O1
inactive: Potency [1] | Potency [2] | Potency [3] | Potency [8] | Potency [4] | Potency [5] | Potency [6] | Potency [7]

Brc1ccccn1
inactive: Potency [1] | Potency [2] | Potency [3] | Potency [8] | Potency [4] | Potency [5] | Potency [6] | Potency [7]

CCN=c1cc2oc3cc(NCC)c(C)cc3c(-c3ccccc3C(=O)OCC)c-2cc1C
active: Potency [1] 10.9 µM and 9.77 µM | Potency [2] 43.5 µM and 24.5 µM | Potency [3] 2.45 µM and 1.74 µM | Potency [8] 10.9 µM and 11 µM | Potency [5] 21.8 µM and 6.92 µM | Potency [6] 8.6 µM and 10.9 µM | Potency [7] 965 nM and 864 nM | Potency [9] 122 nM and 217 nM
inactive: Potency [4]

Brc1ccccc1-c1ccccc1
inactive: Potency [1] | Potency [2] | Potency [3] | Potency [4] | Potency [6] | Potency [7]

CSc1c(Cl)c(Cl)c(Cl)c(Cl)c1Cl
inactive: Potency [1] | Potency [2] | Potency [3] | Potency [8] | Potency [4] | Potency [5] | Potency [6] | Potency [7]

CO[C@H]1C=CO[C@@]2(C)Oc3c(C)c(O)c4c(O)c(cc(O)c4c3C2=O)NC(=O)/C(C)=C\C=C/[C@H](C)[C@H](O)[C@@H](C)[C@@H](O)[C@@H](C)[C@H](OC(C)=O)[C@@H]1C
active: Potency [6] 27.5 µM
inactive: Potency [1] | Potency [2] | Potency [3] | Potency [8] | Potency [5]

CCCCOc1ccc(C(=O)CCN2CCCCC2)cc1
active: Potency [2] 23.9 µM | Potency [3] 23.9 µM | Potency [5] 21.3 µM
inactive: Potency [1] | Potency [8] | Potency [4] | Potency [6]

CCN(CC)CCCN(c1ccccc1)C1Cc2ccccc2C1
inactive: Potency [1] | Potency [2] | Potency [10] | Potency [8] | Potency [4] | Potency [5] | Potency [6] | Potency [7]

Clc1ccc(C(Cn2ccnc2)OCc2c(Cl)cccc2Cl)c(Cl)c1 (centres undefined)
active: Potency [3] 16.9 µM | Potency [9] 8.41 µM
inactive: Potency [1] | Potency [2] | Potency [8] | Potency [6] | Potency [7]

CC(C)N=C(N)/N=C(\N)Nc1ccc(Cl)cc1
active: Potency [3] 23.9 µM
inactive: Potency [1] | Potency [2] | Potency [8] | Potency [4] | Potency [5] | Potency [7]

CN1[C@@H]2CC[C@@H]1CC(OC(=O)C(CO)c1ccccc1)C2 (some centres undefined)
inactive: Potency [1] | Potency [2] | Potency [10] | Potency [8] | Potency [4] | Potency [5] | Potency [6] | Potency [7]

CCCCCCCC(OC)OC
inactive: Potency [1] | Potency [2] | Potency [3] | Potency [8] | Potency [4] | Potency [5] | Potency [7] | Potency [9]

O=C(O)CC(=O)O
inactive: Potency [1] | Potency [2] | Potency [3] | Potency [8] | Potency [4] | Potency [5] | Potency [6] | Potency [7]

CCCN(CCc1cccs1)[C@H]1CCc2c(O)cccc2C1
active: Potency [3] 7.56 µM | Potency [9] 26.6 µM
inactive: Potency [1] | Potency [2] | Potency [4] | Potency [6] | Potency [7]

CC1CCCCC1
inactive: Potency [1] | Potency [2] | Potency [3] | Potency [8] | Potency [4] | Potency [5] | Potency [6] | Potency [7] | Potency [9]

c1ccc(Nc2cccc3ccccc23)cc1
inactive: Potency [1] | Potency [2] | Potency [3] | Potency [8] | Potency [4] | Potency [5] | Potency [6] | Potency [7]

CO[Si](CCC1CCC2OC2C1)(OC)OC (centres undefined)
inactive: Potency [1] | Potency [2] | Potency [3] | Potency [8] | Potency [4] | Potency [5] | Potency [6] | Potency [7] | Potency [9]

CCCCCCCOC(=O)c1ccccc1C(=O)OCCCCCCC
inactive: Potency [1] | Potency [2] | Potency [3] | Potency [8] | Potency [4] | Potency [5] | Potency [6] | Potency [7] | Potency [9]

COc1ccccc1OCCNCC(O)COc1cccc2[nH]c3ccccc3c12 (centres undefined)
inactive: Potency [1] | Potency [8] | Potency [4] | Potency [5]
active: Potency [2] 23.9 µM | Potency [3] 10.7 µM

CCCCCCCC(=O)OCC
inactive: Potency [1] | Potency [2] | Potency [3] | Potency [8] | Potency [4] | Potency [5] | Potency [6] | Potency [7] | Potency [9]

O=C1NCCN1CCN1CCC(c2cn(-c3ccc(F)cc3)c3ccc(Cl)cc23)CC1
inactive: Potency [1] | Potency [4]
active: Potency [2] 23.9 µM | Potency [3] 21.3 µM | Potency [9] 11.9 µM

CC(=O)Oc1ccc(C2(c3ccc(OC(C)=O)cc3)C(=O)Nc3ccccc32)cc1
inactive: Potency [1] | Potency [2] | Potency [3] | Potency [10] | Potency [4] | Potency [5] | Potency [7]

CC(C)CCOCCC(C)C
inactive: Potency [1] | Potency [2] | Potency [10] | Potency [8] | Potency [4] | Potency [5] | Potency [6] | Potency [7] | Potency [9]

N[C@@H](CSSC[C@H](N)C(=O)O)C(=O)O
inactive: cytotoxicity increase [1] 26.5% [at 0.29 µM] | activity change, negative = cytotoxic [2] 0.777% [at 0.29 µM] | activity change, negative = cytotoxicity [10] 16.3% [at 0.29 µM] | activity change, negative = cytotoxicity [4] 0.0589% [at 0.29 µM] | viability change, negative = cytotoxic [7] -1.71% [at 0.349 µM] | activity, negative = inhibition [9] 4.74% [at 0.349 µM]
